# Assay outcomes (PubChem)
# TDP1 cell CPT: growth inhibition of DT40 Tdp1-/-;hTDP1 cells with camptothecin (screen for TDP1 inhibitors); chicken DT40 Tdp1-/-;hTDP1 cells + 20 nM CPT, ATP luminescence, 48 h; Potency, µM (doses to about 46.2 µM), for inactives: at the highest dose activity change, negative = growth inhibition, usual class: inhibitors; AID 686979; 420,000 tested, 12% active; note: potency is the fitted concentration of half-maximal effect; nearly all actives have a fitted effect of over 55% in size
#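 Cell growth measured by CellTiter-Glo luminescence after a minimum 48 h, 37 C compound exposure with 20 nM CPT in Tdp1-knockout DT40 cells stably expressing hTDP1, seeded 400/well; qHTS titration format.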
# HT1080 IDH1KD tx: kills HT-1080 cells with IDH1 knockdown | HT-1080 IDH1 knockdown viability, ATP luminescence, 48 h | Potency, µM (series often up to 46.1 µM), inactives show at the top dose activity, negative = toxicity, usual class: cytotoxic | 360,000 tested, 2% active | AID 686971;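 note: potency is the fitted concentration of half-maximal effect; 0% = DMSO wells and -100% = cell-free medium wells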
#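 Cytotoxicity counter-line: IDH1KD HT-1080, 48 h, CellTiter-Glo. Curves classed by r2, magnitude and activity.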
# TDP1 cell noCPT: qHTS for Inhibitors of human tyrosyl-DNA phosphodiesterase 1 (TDP1): qHTS in cells in absence of CPT; DT40 Tdp1-/- hTDP1 cells, no CPT, ATP luminescence, 48 h; Potency, µM (series often up to 46.2 µM), without a hit: at the top dose activity change, negative = growth inhibition, usual class: inhibitors; 420,000 tested, 15% active; AID 686978, 2013; note: potency is the fitted concentration of half-maximal effect; nearly all actives have a fitted effect of over 55% in size
#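 Stably hTDP1-transfected Tdp1-null chicken DT40 cells were treated with library compounds minus camptothecin and grown for at least 48 hr at 37 °C, after which cellular ATP was quantified by luminescence.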
# HT1080NT lethal: kills 2HG-producing HT-1080-NT fibrosarcoma cells. AID 686970. HT-1080-NT fibrosarcoma viability, CellTiter-Glo ATP luminescence, 48 h. Potency, µM (top dose mostly 46.1 µM), for the others: top-dose activity, negative = less viability, usual class: cytotoxic. 360,000 tested, 1.6% active;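 note: NT is the 2HG producing partner of a matched IDH1 knockdown line; potency is the fitted concentration of half-maximal effect; 0% = DMSO-treated cells and -100% = media-only wells without cells; nearly all actives have a fitted effect of over 55% in size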
#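 Viability by CellTiter-Glo luminescence after 48 h compound exposure at 37C of HT-1080-NT cells (750/well, RPMI, 5% FBS). % activity scaled between DMSO wells and medium-only wells, then curve-fitted and categorized by curve class.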
# IL-1B inflam inh: inflammasome signaling inhibition, IL-1 beta readout; THP-1 LPS/ATP IL-1B secretion, AlphaLISA, 16 h; hits give low values; 360,000 tested, 4.7% active; activity change, % at 57.5 µM; in the data active = activity change below about -50%; inconclusive = mostly about -30% to -49%
#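 THP-1 cells pretreated 1 hr with compounds (up to 57.5 uM final), then stimulated with LPS (250 ng/mL final) plus ATP (1.25 mM final); secreted IL-1B measured by AlphaLISA after 16 hr, decreased signal indicating inhibition.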
# Numbers without * were called inactive; ? = inconclusive; . = not tested or not shown. An excerpt weighted towards active compounds, which were near 19% of everything screened. Unless noted, calls come from the whole dose curve; as a rule, active = well fitted curve in the direction sought with a large enough effect; inconclusive = small, poorly fitted or top-dose-only effect, or another doubt; inactive = no such curve, though single readings can be large; an effect the other way counts as inactive or inconclusive. Unless noted, % is set by controls: 0 for no effect and ±100 for the full control effect.
SMILES,TDP1 cell CPT,HT1080 IDH1KD tx,TDP1 cell noCPT,HT1080NT lethal,IL-1B inflam inh
CCOC(=O)C1=C(C)NC(C)=C(C(=O)OCC)C1c1ccc([N+](=O)[O-])s1,15µM*,?,10µM*,?,4
Cc1ccc(S(=O)(=O)N2CCCc3cc(NC(=O)c4ccc(C(C)(C)C)cc4)ccc32)cc1,4.1µM*,.,3.7µM*,.,.
Cc1ccc(C(=O)OC(C)C(=O)N(C)C2CCCCC2)cc1S(=O)(=O)N1CCCCC1 (stereo not drawn),?,-12%,23µM*,0%,-29
O=C(Nc1cccnc1)C1CCCN(S(=O)(=O)c2cccc3nsnc23)C1 (stereo not drawn),-27%,-10%,?,-5%,4
CC(COc1ccc(/C=C/c2ccccc2)cc1)[N+](C)(C)C (stereo not drawn),4.1µM*,?,3.3µM*,?,151
CCOc1ccccc1NC(=O)NCCn1c(=O)oc2ccc(C)cc21,-27%,.,?,.,.
COc1ccc2c(c1OC)CN(C)CCc1cc3c(cc1C(O)C2)OCO3 (stereo not drawn),?,3%,?,8%,2
CC1(C)Cc2c(sc3nc(-c4ccccc4)n(N)c(=O)c23)CO1,-37%,-18%,-31%,-14%,-76*
Cc1ccc(C(=O)N2CCN(c3cccc(C)c3C)CC2)cc1S(=O)(=O)N1CCOCC1,16µM*,-9%,23µM*,-2%,-2
CC(=O)c1cccc(-n2c(=O)c3c4c(sc3n(CC(=O)c3ccc(Cl)cc3)c2=O)CN(C(C)=O)CC4)c1,-1%,.,-5%,.,.
CCC(=O)Nc1ccc(C(=O)NNC(=O)C2CCCCC2)cc1,6%,5%,18%,3%,7
N#CCCn1c(=O)c(-c2ccc(Cl)cc2)nc2cnc(N3CCNCC3)nc21,7.3µM*,.,?,.,.
CCOC(=O)[C@]12CCC=C1N(Cc1ccco1)C(=O)[C@H](CC(=O)NCCC(C)C)C2,-1%,8%,-27%,11%,8
COc1cc(C(=O)Nc2ccc3c(c2)CCCN3C(=O)c2ccco2)c([N+](=O)[O-])cc1OC,-4%,-1%,-25%,0%,-7
CSc1nc(N)nc2c1ncn2C1OC(CO)CC1O (stereo not drawn),?,-4%,?,0%,-9
O=C(c1ccc(N2CCN(C(=O)c3cccc(F)c3)CC2)cc1)c1cccc(F)c1,16µM*,-17%,?,-29%,?
CC1(C(=O)Nc2ccc(Cl)c(Cl)c2)CCN1C(=O)C1CCCCC1 (stereo not drawn),?,10%,?,12%,6
CC(=O)Nc1ccc(Sc2ncccc2C(=O)Nc2cc(Cl)cc(Cl)c2)cn1,?,-30%,?,-12%,-17
CN(C)c1ccc(/C=C/c2cc(N(C)C)nc3ccccc23)cc1,1µM*,.,0.89µM*,.,.
COc1cccc(N2CCN(C(=O)Cn3nc(C)n4c(cc5c(OC)cccc54)c3=O)CC2)c1,1%,.,-19%,.,.
Cc1ccc(-c2nnc(-c3cccc(NC(=O)c4cccs4)c3)o2)cc1,?,-14%,23µM*,-2%,-3
Cc1cccc(-n2ccnc2SCC(=O)Nc2ccc3c(c2)OCCO3)c1,?,5%,?,12%,-26
COc1ccccc1C(c1c(O)nc(SC)[nH]c1=O)c1c(O)nc(SC)[nH]c1=O,-1%,1%,-4%,-2%,-11
COC(=O)c1ccccc1NC(=O)Cn1c(-c2nonc2N)nc2ccccc21,0.79µM*,0.32µM*,0.71µM*,0.71µM*,43
O=C(c1cccc(S(=O)(=O)N2CCOCC2)c1)N(Cc1ccc(F)cc1)Cc1ccco1,?,-4%,18µM*,-4%,14
SMILES,TDP1 cell CPT,HT1080 IDH1KD tx,TDP1 cell noCPT,HT1080NT lethal,IL-1B inflam inh
Cc1c(Cl)c([N+](=O)[O-])nn1CCCC(=O)Nc1cc(Oc2ccccc2)cc([N+](=O)[O-])c1,21µM*,0%,?,-1%,21
Cc1ccc(NC(=O)c2oc3ccc(S(=O)(=O)N4CCC5(CC4)OCCO5)cc3c2C)cc1Cl,?,.,-16%,.,.
CC(C)C(C)/C=C/C(C)C1CCC2C3=CC=C4CC(O)CCC4(C)C3CCC21C (stereo not drawn),-1%,.,-19%,.,.
CCOc1ccccc1CNC(=O)c1cc2n(n1)CCCN(Cc1ccc(C)cc1)C2=O,16µM*,.,15µM*,.,.
CSCCC(C(=O)Nc1c(C)cccc1C)n1c(-c2ccc(-c3ccccc3)cc2)nc2ccccc21 (stereo not drawn),10µM*,6%,?,9%,-9
CN1\C(=C/C=C/C=C/C=[N+](C)C)C(C)(C)c2ccccc21,2.6µM*,?,2.3µM*,?,-21
COc1ccc(OC)c(CN(CCN2CCOCC2)C(=O)Nc2cccc(Cl)c2)c1,-23%,-4%,?,-2%,-10
COC(=O)c1ccc(CCc2cc(O)ccc2O)cc1,2.9µM*,?,5.2µM*,26µM*,?
CC(C)NC(=O)C1(C)CN(S(C)(=O)=O)CC(=O)N1Cc1ccc2c(c1)OCO2 (stereo not drawn),19%,2%,6%,7%,-12
O=C(COC(=O)CC1c2ccccc2CCN1S(=O)(=O)c1ccc(F)cc1)Nc1ccccc1 (stereo not drawn),?,-2%,?,-3%,7
CC1OC(OC2C(CO)OC(OC3C(CO)OC(O)C(O)C3O)C(O)C2O)C(O)C(O)C1NC1C=C(CO)C(O)C(O)C1O (stereo not drawn),-10%,.,-2%,.,.
O=C(Nc1cc2c3c(c1)CC(=O)N3CCC2)c1ccccc1C(F)(F)F,-16%,13%,?,13%,0
COc1ccc(C2C(C(C)=O)=C(O)C(=O)N2c2ccc(Br)cn2)cc1 (stereo not drawn),-14%,9%,-16%,12%,7
CCCCNC(=O)C1(C)CCN1C(=O)c1cc(C)n(C(C)(C)C)n1 (stereo not drawn),?,2%,?,24%,11
Cc1ccc(-c2nnc(N(C)C(=O)c3ccccn3)s2)cn1,-28%,28%,-15%,?,-10
O=S(=O)(Nc1nc2ccccc2nc1NCc1ccco1)c1ccc(Cl)cc1,?,?,?,?,26
COc1ccc(CNC(=O)c2cn(Cc3ccccc3F)c(=O)s2)cc1,?,-2%,?,1%,-12
O=C1C(N2CCOCC2)=C(n2nnc3ccccc32)C(=O)c2ccccc21,2.3µM*,16µM*,3.3µM*,12µM*,-78*
CN(C)N=Nc1ccc(-c2cn(Cc3ccccc3)cn2)cc1,0%,-20%,26µM*,-25%,-18
CC(C)Oc1ccc(CNC(=O)CCCN2C(=O)C(c3ccccc3)Oc3cccnc32)cc1 (stereo not drawn),-23%,7%,12%,5%,0
O=C(O)C1C2C=CC3(CN(C/C=C/c4ccccc4)C(=O)C13)O2 (stereo not drawn),1%,0%,0%,4%,19
Cc1ccc(OCC(=O)N(C)CC(=O)Nc2cccc(F)c2)cc1,6%,1%,-3%,-2%,0
CCc1ccccc1NS(=O)(=O)c1ccc2c(c1)C(C)(C)C(=O)N2C,?,5%,?,-6%,39
